# According to PubChem BioAssay (NCATS):
# “And” between values parts separate entries of the source, which are not always exact repeats. Equal values may be shown once. Unmarked numbers belong to inactive results. Results filed as inconclusive are left out. Entries that show only a call come without a potency. The source made the active and inactive calls. Unless noted, calls follow the shape of the dose curve; as a rule, active = well fitted curve in the direction sought with a large enough effect; inconclusive = small, poorly fitted or top-dose-only effect, or another doubt; inactive = no such curve, though single readings can be large; an effect the other way counts as inactive or inconclusive.
# Key:
# [1] = biological target: Cytochrome P450 2D6 (Homo sapiens) (UniProt P10635); assay: qHTS Assay for Inhibitors and Substrates of Cytochrome P450 2D6 (AID 891); also: potency is read from the fitted curve at half-maximal effect; nearly all actives have a fitted effect of over 60% in size
# How it was run: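 Luminescent read-out of luciferin formed by 5 nM human CYP2D6 demethylating 30 uM Luciferin-ME EGE (Km level) over 60 min at room temperature after NADPH regeneration addition. Data normalized to full inhibition by 1.43 uM quinidine.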
# [2] = biological target: Muscarinic acetylcholine receptor M1 (Rattus norvegicus) (UniProt P08482); assay: qHTS Assay for Antagonists of Acetylcholine Muscarinic M1 Receptor: Kinetic Measurement of Intracellular Calcium Response (AID 943); also: potency is read from the fitted curve at half-maximal effect; nearly all actives have a fitted effect of over 75% in size
# How it was run: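 Read-out: peak over basal Fluo-4 fluorescence, kinetic at 1 Hz for 4 min after EC80 carbachol (100 nM final). Rat M1-CHO cells, dye loaded 1 h at 37C, compound added 10 min before agonist.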
# [3] = biological target: Muscarinic acetylcholine receptor M1 (Rattus norvegicus) (UniProt P08482); assay: qHTS Assay for Antagonists of Acetylcholine Muscarinic M1 Receptor: Measurement of IP-One Response (AID 944); also: potency is read from the fitted curve at half-maximal effect; nearly all actives have a fitted effect of over 75% in size
# How it was run: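 Read-out: HTRF competition between d2-IP1 and Eu-cryptate anti-IP1 antibody, emission 620 and 665 nm. Stimulus was carbachol, EC80 (200 nM), for 30 min in M1-CHO cells (rat receptor), after 10 min compound pre-treatment.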
# [4] = qHTS Assay for Identification of Small Molecule Agonists for Hypoxia Response Element Signaling Pathway (AID 914; active = well fitted activation curve with a large enough effect in the signal ratio, with a control signal flat, not every such curve was filed as active; the % refers to the signal ratio); settings: ME-180 (cervical carcinoma) HRE-bla reporter, beta-lactamase ratio, CoCl2, 17 h; hits give high values
# How it was run: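 Positive modulation of EC50 CoCl2-induced hypoxia response element signaling is measured in ME-180 cells with a beta-lactamase reporter. Compounds are titrated, incubation runs 17 hours, and %Activity derives from the blue/green ratio.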
# [5] = biological target: Pyruvate kinase (Leishmania mexicana) (UniProt Q27686); assay: qHTS Validation Assay for Inhibitors of Leishmania Mexicana Pyruvate Kinase (AID 945); also: potency is read from the fitted curve at half-maximal effect
# How it was run: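 qHTS eight-point titrations against 0.2 nM LmPYK (E451W) in imidazole buffer pH 7.2 with 0.5 mM PEP, 0.1 mM ADP; 1 h, room temperature. Readout: PKLight luminescence, normalized to neutral DMSO wells.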
# [6] = Confirmation and Secondary Assay for Modulators of Hemoglobin Beta Chain Splicing at IVS2 654 locus (AID 910);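 also: HeLa cells stably carrying EGFP split by mutant beta-globin IVS2-654 intron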
# How it was run: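 HeLa cells stably expressing EGFP interrupted by β-globin IVS2-654 intron, seeded overnight in Opti-MEM/2% FCS, then treated 2 days at 37 °C. Restored splicing read as total peak GFP intensity per well by laser scanning cytometry (488 nm excitation, 500–520 nm emission); 500 nM antisense PNA as control.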
# [7] = Confirmation and Secondary Assay for Modulators of Hemoglobin Beta Chain Splicing at IVS2 705 locus (AID 930);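 also: HeLa cells stably expressing the EGFP-705 splicing reporter; GFP fluorescence per well restored by corrected splicing of the IVS2-705 intron in EGFP; series mostly up to about 46 µM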
# How it was run: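 First, HeLa EGFP-705 cells are seeded at 500/well in Optimem with 2% FCS and left overnight. Next, compound or DMSO is added for 2 days. Finally wells are laser-scanned and total peak GFP intensity scored.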
# [8] = biological target: Cytochrome P450 3A4 (Homo sapiens) (UniProt P08684); assay: qHTS Assay for Activators of Cytochrome P450 3A4 (AID 885); also: nearly all actives have a fitted effect of over 65% in size
# How it was run: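 Activators are scored by enhanced luminescence from CYP3A4 conversion of luciferin-PPXE (25uM, equal to KM) to luciferin, after 60 min at RT with an NADPH-regenerating system.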
# [9] = qHTS Assay for Identification of Small Molecule Agonists for Thrombopoietin (TPO) Signaling Pathway (AID 917)
# How it was run: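 Human TPO receptor–transfected Ba/F3 cells (murine, IL-3-dependent) in IL-3-deficient medium; compounds plus TPO at EC50, 26 pM final; 24 hrs, 37 C; GpIIb-luciferase luminescence after 10 min RT detection.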
# [10] = biological target: Cytochrome P450 2C19 (Homo sapiens) (UniProt P33261); assay: qHTS Assay for Inhibitors and Substrates of Cytochrome P450 2C19 (AID 899); also: potency is read from the fitted curve at half-maximal effect; nearly all actives have a fitted effect of over 60% in size
# How it was run: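 Signal comes from luciferase acting on luciferin released by CYP2C19-mediated hydroxylation of Luciferin-H EGE, 10uM (KM). Assay mix: 5nM enzyme, 50mM KPO4; 60 min at 37C with NADPH regeneration. Data normalized against 57uM ketoconazole.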
# [11] = qHTS Assay for Identification of Small Molecule Antagonists for Thrombopoietin (TPO) Signaling Pathway (AID 918); settings: TPO-dependent cell signaling reporter, antagonist mode; also: potency is read from the fitted curve at half-maximal effect; nearly all actives have a fitted effect of over 60% in size
# How it was run: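 Luminescence read-out: GPIIb-promoter luciferase in Ba/F3 cells carrying human TPO receptor. Compounds added with 26 pM TPO (EC50), 24 hrs, 37 C, 5% CO2; cells deprived of IL-3 overnight beforehand. Inhibition of signal scored.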
# Sequence of Cytochrome P450 2D6 (Homo sapiens) (P10635 whole entry, looked up): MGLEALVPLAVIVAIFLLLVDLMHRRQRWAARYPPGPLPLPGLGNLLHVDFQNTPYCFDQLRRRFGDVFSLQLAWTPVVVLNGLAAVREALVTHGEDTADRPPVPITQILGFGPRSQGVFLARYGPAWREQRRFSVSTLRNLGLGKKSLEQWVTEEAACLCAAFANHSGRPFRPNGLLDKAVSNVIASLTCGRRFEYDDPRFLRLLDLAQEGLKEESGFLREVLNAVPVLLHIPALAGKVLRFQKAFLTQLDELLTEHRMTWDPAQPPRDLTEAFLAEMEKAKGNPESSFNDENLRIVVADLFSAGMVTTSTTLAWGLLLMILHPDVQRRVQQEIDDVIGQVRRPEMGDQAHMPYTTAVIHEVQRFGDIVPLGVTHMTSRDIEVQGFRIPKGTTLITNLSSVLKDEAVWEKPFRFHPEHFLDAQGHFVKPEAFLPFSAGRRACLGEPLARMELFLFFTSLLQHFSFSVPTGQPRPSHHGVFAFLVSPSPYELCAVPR
# Sequence of Pyruvate kinase (Leishmania mexicana) (Q27686 2-499 E452W): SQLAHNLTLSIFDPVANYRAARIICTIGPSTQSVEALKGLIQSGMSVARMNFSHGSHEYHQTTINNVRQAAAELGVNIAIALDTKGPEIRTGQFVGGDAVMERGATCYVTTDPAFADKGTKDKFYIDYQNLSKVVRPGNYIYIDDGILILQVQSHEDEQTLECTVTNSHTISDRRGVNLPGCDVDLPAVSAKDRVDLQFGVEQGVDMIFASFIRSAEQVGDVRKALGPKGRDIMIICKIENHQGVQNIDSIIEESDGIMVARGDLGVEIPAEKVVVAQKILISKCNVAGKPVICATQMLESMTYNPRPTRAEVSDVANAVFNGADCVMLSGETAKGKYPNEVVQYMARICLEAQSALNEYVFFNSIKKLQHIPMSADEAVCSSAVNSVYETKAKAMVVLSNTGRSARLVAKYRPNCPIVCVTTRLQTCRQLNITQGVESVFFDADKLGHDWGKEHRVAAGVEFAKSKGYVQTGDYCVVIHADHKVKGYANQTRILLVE
# Sequence of Cytochrome P450 3A4 (Homo sapiens) (P08684 whole entry, looked up): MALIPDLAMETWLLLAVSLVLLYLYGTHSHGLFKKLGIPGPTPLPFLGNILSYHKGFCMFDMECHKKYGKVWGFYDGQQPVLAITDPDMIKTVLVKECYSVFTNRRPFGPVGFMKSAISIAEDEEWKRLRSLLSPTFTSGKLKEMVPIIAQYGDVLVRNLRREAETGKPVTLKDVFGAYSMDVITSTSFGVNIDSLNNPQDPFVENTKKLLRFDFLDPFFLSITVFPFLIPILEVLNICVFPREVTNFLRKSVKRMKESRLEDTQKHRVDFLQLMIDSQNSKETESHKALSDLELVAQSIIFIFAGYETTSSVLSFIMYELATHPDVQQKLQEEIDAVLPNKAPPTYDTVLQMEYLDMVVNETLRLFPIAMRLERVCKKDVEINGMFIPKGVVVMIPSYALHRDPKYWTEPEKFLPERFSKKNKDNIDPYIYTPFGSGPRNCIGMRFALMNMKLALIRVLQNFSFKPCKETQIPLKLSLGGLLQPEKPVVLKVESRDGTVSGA
# Sequence of Muscarinic acetylcholine receptor M1 (Rattus norvegicus) (P08482 whole entry, looked up): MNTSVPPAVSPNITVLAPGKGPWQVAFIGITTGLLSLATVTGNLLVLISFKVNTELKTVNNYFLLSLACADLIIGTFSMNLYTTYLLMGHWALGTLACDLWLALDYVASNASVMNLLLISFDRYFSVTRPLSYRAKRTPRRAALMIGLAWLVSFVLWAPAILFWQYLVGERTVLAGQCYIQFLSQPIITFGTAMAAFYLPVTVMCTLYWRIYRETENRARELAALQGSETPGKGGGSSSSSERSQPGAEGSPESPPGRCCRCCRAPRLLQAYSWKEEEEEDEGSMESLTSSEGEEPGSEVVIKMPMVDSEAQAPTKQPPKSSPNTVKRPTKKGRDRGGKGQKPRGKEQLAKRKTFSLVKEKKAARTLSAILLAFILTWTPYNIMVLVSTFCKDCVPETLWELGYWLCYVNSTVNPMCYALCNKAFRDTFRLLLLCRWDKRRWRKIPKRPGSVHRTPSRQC
# Sequence of Cytochrome P450 2C19 (Homo sapiens) (P33261 whole entry, looked up): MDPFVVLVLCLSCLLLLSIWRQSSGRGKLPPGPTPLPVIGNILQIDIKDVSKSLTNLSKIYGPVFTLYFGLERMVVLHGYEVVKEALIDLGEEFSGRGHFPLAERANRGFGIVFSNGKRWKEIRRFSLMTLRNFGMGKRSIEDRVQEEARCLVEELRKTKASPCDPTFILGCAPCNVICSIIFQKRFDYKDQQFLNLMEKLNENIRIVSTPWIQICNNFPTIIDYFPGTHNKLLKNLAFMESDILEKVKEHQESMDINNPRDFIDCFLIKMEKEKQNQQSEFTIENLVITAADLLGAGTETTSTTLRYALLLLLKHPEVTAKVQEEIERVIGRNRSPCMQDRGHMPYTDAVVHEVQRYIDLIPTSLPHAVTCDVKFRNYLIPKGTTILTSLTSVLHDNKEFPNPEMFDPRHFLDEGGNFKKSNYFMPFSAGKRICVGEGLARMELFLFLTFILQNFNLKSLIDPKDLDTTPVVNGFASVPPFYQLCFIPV
compound,measurement,setting,value
CCC(=O)c1ccc2c(c1)N(CCCN(C)C)c1ccccc1S2,Potency,[1],2 µM (active)
same,Potency,[2],398 nM (active)
same,Potency,[3],1.41 µM (active)
CCc1cccc(N(C)C(N)=Nc2cccc3ccccc23)c1,Potency,[1],0.199 µM (active)
same,activation,[4],-13%
same,Potency,[5],inactive
CC(C)COCC(CN(Cc1ccccc1)c1ccccc1)N1CCCC1 (stereo unspecified),outcome,[6],inactive
same,outcome,[7],inactive
COC(=O)C1=C(C)NC(C)=C(C(=O)OCCN(C)Cc2ccccc2)C1c1cccc([N+](=O)[O-])c1 (stereo unspecified),outcome,[6],inactive
same,outcome,[7],inactive
CCCC(C(=O)OCCN(CC)CC)(c1ccccc1)c1ccccc1,Potency,[8],inactive
same,Potency,[1],63.1 nM (active) and 15.8 nM (active)
same,outcome,[6],inactive
same,outcome,[9],inactive
same,outcome,[7],inactive
same,Potency,[2],447 nM (active)
same,Potency,[3],11.2 µM (active)
same,Potency,[5],inactive
C[n+]1cc2c3c(ccc2c2ccc4cc5c(cc4c21)OCO5)OCO3,Potency,[8],inactive
same,Potency,[10],6.31 µM (active)
same,outcome,[6],inactive
same,Potency,[11],1 µM (active)
same,outcome,[7],inactive
same,Potency,[3],12.6 µM (active)
same,Potency,[5],10 µM (active)
C[N+](C)(C)CCOC(=O)CCC(=O)OCC[N+](C)(C)C,Potency,[5],inactive
CN1CCN(C2=Nc3ccccc3Oc3ccc(Cl)cc32)CC1,Potency,[8],inactive
same,outcome,[6],inactive
same,outcome,[7],inactive
same,Potency,[2],282 nM (active)
same,Potency,[3],3.16 µM (active)
